About 79,000 compounds went through this panel and 15% of them were active in at least one assay; those are over-represented in the sample as a whole. Active and inactive are the calls of the source. Cut-off read from the data, not from the text of the source: active = growth inhibition above about 70%; inactive = the rest.
Key:
[1] = NCI Yeast Anticancer Drug Screen. Data for the rad52 strain (AID 147);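 note: 0% = growth of vehicle-treated control cultures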; conditions: S. cerevisiae rad52 mutant growth inhibition, hits give high values
Outline: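 Compounds are applied to a genetically defined yeast strain lacking normal DNA damage repair, and inhibition of growth is expressed relative to cultures given vehicle only.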

[2] = NCI Yeast Anticancer Drug Screen. Data for the wt1 strain (AID 149);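 note: 0% = growth of vehicle-treated wt1 cultures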; conditions: S. cerevisiae wt1 strain (SPY 50644) growth inhibition, hits give high values
Outline: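 Using yeast strain wt1, compound-induced growth inhibition was determined against vehicle-treated cultures.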

[3] = NCI Yeast Anticancer Drug Screen. Data for the rad50EPP+ strain (AID 151);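 note: 0% = growth of vehicle-treated control cultures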; conditions: S. cerevisiae rad50 mutant strain, hits give high values
Outline: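 Compounds were applied to the rad50EPP+ yeast strain, which bears a defined DNA repair alteration, and growth inhibition was determined relative to vehicle-treated cultures.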

[4] = NCI Yeast Anticancer Drug Screen. Data for the mgt1 strain (AID 153); conditions: S. cerevisiae mgt1 mutant growth inhibition, hits give high values
Outline: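 Strain: mgt1 yeast, one of a set carrying defined DNA damage repair or cell cycle control alterations. Compound-treated growth compared with vehicle.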

[5] = NCI Yeast Anticancer Drug Screen. Data for the mec2-1 strain (AID 157); conditions: S. cerevisiae mec2-1 strain, hits give high values
Outline: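 Strain: mec2-1 (DNA repair/cell cycle alteration). Compound exposure, then growth measured; inhibition expressed relative to vehicle.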

[6] = NCI Yeast Anticancer Drug Screen. Data for the rad14 strain (AID 159);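 note: 0% = growth of vehicle-treated control cultures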; conditions: S. cerevisiae rad14 strain growth inhibition, hits give high values
Outline: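 Screen for anticancer potential: a yeast strain altered in DNA damage repair is grown with compound, and reduced growth is quantified against vehicle controls.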

[7] = NCI Yeast Anticancer Drug Screen. Data for the sgs1 mgt1 strain (AID 161);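 note: 0% = growth of cultures given vehicle only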; conditions: S. cerevisiae sgs1 mgt1 strain, hits give high values
Outline: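 Mutant yeast exposed to compound; growth scored against vehicle-only wells.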

[8] = NCI Yeast Anticancer Drug Screen. Data for the CLN2oe strain (AID 163);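 note: 0% = growth of vehicle-only control cultures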; conditions: S. cerevisiae CLN2oe strain, hits give high values
Outline: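 Growth of a genetically modified yeast strain is measured after compound exposure and compared with cultures given vehicle alone.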

[9] = NCI Yeast Anticancer Drug Screen. Data for the cln2 rad14 strain (AID 165);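 note: 0% = growth equal to vehicle treated cultures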; conditions: S. cerevisiae cln2 rad14 strain, hits give high values
Outline: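 Compounds are applied to the cln2 rad14 yeast strain, and growth is then compared with that of vehicle-treated cultures to give inhibition.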

[10] = NCI Yeast Anticancer Drug Screen. Data for the bub3 strain (AID 167); conditions: S. cerevisiae bub3 mutant strain, hits give high values
Outline: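 Screening used yeast with an engineered genetic alteration affecting cell cycle control. Compound-exposed cultures were compared with vehicle cultures, and reduced growth was taken as inhibition.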

[11] = NCI Yeast Anticancer Drug Screen. Data for the wt2 strain (AID 169);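 note: 0% = growth of vehicle-treated yeast cultures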; conditions: S. cerevisiae wt2 strain growth inhibition, hits give high values
Outline: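 This strain belongs to a panel of yeast strains with defined genetic alterations in DNA damage repair or cell cycle control. Compounds are applied, and growth inhibition is measured against vehicle-treated cultures.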

[12] = NCI Yeast Anticancer Drug Screen. Data for the mlh1 strain (AID 171);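 note: 0% = growth of vehicle-treated control cultures of the same strain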; conditions: S. cerevisiae mlh1 strain growth inhibition, hits give high values
Outline: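 Growth of the mutant yeast strain after compound exposure, expressed as inhibition relative to vehicle-only controls.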

[13] = NCI Yeast Anticancer Drug Screen. Data for the sgs1 strain (AID 173);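 note: 0% = growth of vehicle-only control cultures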; conditions: S. cerevisiae sgs1 mutant, hits give high values
Outline: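 Growth of a yeast strain bearing a defined genetic alteration is measured after compound treatment. Inhibition is expressed relative to vehicle-only controls.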

[14] = NCI Yeast Anticancer Drug Screen. Data for the mlh1 rad18 strain (AID 175); conditions: S. cerevisiae mlh1 rad18 strain growth inhibition, hits give high values
Outline: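 Read-out is yeast growth inhibition, calculated against vehicle-only controls. The compound was applied to a strain engineered with DNA damage repair alterations.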

[15] = NCI Yeast Anticancer Drug Screen. Data for the rad18 strain (AID 177); conditions: S. cerevisiae rad18 mutant growth inhibition, hits give high values
Outline: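 Growth of the mutant yeast strain after compound exposure, normalised to vehicle-only cultures.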

[16] = NCI Yeast Anticancer Drug Screen. Data for the rad50 strain (AID 155);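 note: 0% = growth of vehicle-only cultures of the same strain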; conditions: S. cerevisiae rad50 strain growth inhibition, hits give high values
Outline: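 Relative growth inhibition (compound vs vehicle) was measured in yeast with a defined repair-gene alteration.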

[17] = at 5.0 µM (retest, dose inferred, filed as 0.5)
[18] = at 50.0 µM (retest, dose inferred, filed as 5.0)

Measured: growth inhibition

COc1ccccc1NC(=O)c1ccc(Cl)cc1
active: [9]; [18] 75%
inactive: [1]; at 1.2 µM 0% | [1]; at 3.7 µM 3% | [1]; at 11.0 µM 4% | [1]; at 33.0 µM 5% | [1]; at 100.0 µM 1% | [2]; at 1.2 µM -1% | [2]; at 3.7 µM 1% | [2]; at 11.0 µM 1% | [2]; at 33.0 µM 0% | [2]; at 100.0 µM -1% | [3]; at 1.2 µM 7% | [3]; at 3.7 µM 9% | [3]; at 11.0 µM 22% | [3]; at 33.0 µM 40% | [3]; at 100.0 µM 40% | [4]; at 1.2 µM -2% | [4]; at 3.7 µM -1% | [4]; at 11.0 µM 0% | [4]; at 33.0 µM -2% | [4]; at 100.0 µM -10% | [5]; at 1.2 µM -5% | [5]; at 3.7 µM -5% | [5]; [17] -6% | [5]; at 11.0 µM -7% | [5]; at 33.0 µM -6% | [5]; [18] -14% | [5]; at 50.0 µM 11.1% | [5]; at 100.0 µM -4% | [6]; at 1.2 µM 0% | [6]; at 3.7 µM -1% | [6]; at 11.0 µM 0% | [6]; at 33.0 µM 1% | [6]; at 100.0 µM 0% | [7]; [17] 3% | [7]; [18] 7% | [7]; at 50.0 µM 20.8% | [8]; at 1.2 µM -2% | [8]; at 3.7 µM 0% | [8]; at 11.0 µM -6% | [8]; at 33.0 µM -7% | [8]; at 100.0 µM -4% | [9]; [17] 23% | [9]; at 50.0 µM 16.9% | [10]; at 1.2 µM -5% | [10]; at 3.7 µM -5% | [10]; [17] -8% | [10]; at 11.0 µM -3% | [10]; at 33.0 µM 5% | [10]; [18] -10% | [10]; at 50.0 µM 23.9% | [10]; at 100.0 µM 7% | [11]; at 1.2 µM -1% | [11]; at 3.7 µM -2% | [11]; at 11.0 µM -2% | [11]; at 33.0 µM -3% | [11]; at 100.0 µM -2% | [12]; at 1.2 µM 0% | [12]; at 3.7 µM 1% | [12]; at 11.0 µM 4% | [12]; at 33.0 µM 3% | [12]; at 100.0 µM 3% | [13]; at 1.2 µM 0% | [13]; at 3.7 µM 1% | [13]; at 11.0 µM 2% | [13]; at 33.0 µM 3% | [13]; at 100.0 µM 2% | [14]; [17] -6% | [14]; [18] 11% | [14]; at 50.0 µM 0.15% | [15]; at 1.2 µM 3% | [15]; at 3.7 µM 3% | [15]; at 11.0 µM 1% | [15]; at 33.0 µM 3% | [15]; at 100.0 µM 2%

CSC(=S)N/N=C/c1ccccc1
active: [3]; at 100.0 µM 75% | [16]; at 11.0 µM 82% | [16]; at 33.0 µM 83% | [16]; [18] 86% | [16]; at 50.0 µM 94.6% | [16]; at 100.0 µM 82% | [7]; [18] 87% | [7]; at 50.0 µM 75.2% | [10]; [18] 82% | [10]; at 50.0 µM 90% | [14]; [18] 85% | [14]; at 50.0 µM 89.5% | [15]; at 11.0 µM 86% | [15]; at 33.0 µM 86% | [15]; at 100.0 µM 81%
inactive: [1]; at 1.2 µM 10% | [1]; at 3.7 µM 20% | [1]; at 11.0 µM 53% | [1]; at 33.0 µM 67% | [1]; at 100.0 µM 67% | [2]; at 1.2 µM 4% | [2]; at 3.7 µM 11% | [2]; at 11.0 µM 29% | [2]; at 33.0 µM 48% | [2]; at 100.0 µM 43% | [3]; at 1.2 µM -1% | [3]; at 3.7 µM 2% | [3]; at 11.0 µM 16% | [3]; at 33.0 µM 60% | [4]; at 1.2 µM 3% | [4]; at 3.7 µM 2% | [4]; at 11.0 µM 22% | [4]; at 33.0 µM 27% | [4]; at 100.0 µM 39% | [16]; at 1.2 µM 28% | [16]; at 3.7 µM 57% | [16]; [17] 38% | [7]; [17] 26% | [8]; at 1.2 µM -3% | [8]; at 3.7 µM 3% | [8]; at 11.0 µM 14% | [8]; at 33.0 µM 22% | [8]; at 100.0 µM 17% | [9]; [17] 16% | [9]; [18] 21% | [9]; at 50.0 µM 49.3% | [10]; at 1.2 µM 32% | [10]; at 3.7 µM 28% | [10]; [17] 46% | [10]; at 11.0 µM 59% | [10]; at 33.0 µM 60% | [10]; at 100.0 µM 59% | [11]; at 1.2 µM -2% | [11]; at 3.7 µM 2% | [11]; at 11.0 µM 16% | [11]; at 33.0 µM 28% | [11]; at 100.0 µM 37% | [12]; at 1.2 µM 1% | [12]; at 3.7 µM 3% | [12]; at 11.0 µM 25% | [12]; at 33.0 µM 26% | [12]; at 100.0 µM 37% | [13]; at 1.2 µM 0% | [13]; at 3.7 µM 5% | [13]; at 11.0 µM 21% | [13]; at 33.0 µM 44% | [13]; at 100.0 µM 55% | [14]; [17] 48% | [15]; at 1.2 µM 23% | [15]; at 3.7 µM 55%

O=C(O)c1ccc2cc(Cl)c3ccccc3c2c1
inactive: [1]; at 1.2 µM 1% | [1]; at 3.7 µM 9% | [1]; at 11.0 µM 28% | [1]; at 33.0 µM 55% | [1]; at 100.0 µM 67% | [2]; at 1.2 µM -4% | [2]; at 3.7 µM 3% | [2]; at 11.0 µM 11% | [2]; at 33.0 µM 30% | [2]; at 100.0 µM 43% | [3]; at 1.2 µM 3% | [3]; at 3.7 µM 9% | [3]; at 11.0 µM 17% | [3]; at 33.0 µM 24% | [3]; at 100.0 µM 21% | [4]; at 1.2 µM -1% | [4]; at 3.7 µM -4% | [4]; at 11.0 µM 15% | [4]; at 33.0 µM 41% | [4]; at 100.0 µM 60% | [16]; at 1.2 µM 2% | [16]; at 3.7 µM 12% | [16]; [17] 23% | [16]; at 11.0 µM 31% | [16]; at 33.0 µM 52% | [16]; at 100.0 µM 67% | [5]; at 1.2 µM -5% | [5]; at 3.7 µM 7%
active: [16]; [18] 93% | [16]; at 50.0 µM 94.9%

— PubChem BioAssay (NCI)
